From PMC5540273 (PLoS ONE, 2017) come the findings set out here.

Test systems include PAK3; PAK4; PAK6; PAK7; PDGFRA; PDGFRB; PDPK1.
What all share (settings): concentration: 1 μM, replicates: in singlicate; n = 1
The test system of a further assay is T1, PCTK1.
T1 construct: gene CDK16

A further assay relates to T2, PCTK2.
T2 construct: gene CDK17

The next assay deals with T3, PCTK3.
T3 construct: gene CDK18
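Also: KINOMEscan kinase panel screen.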

Regarding `CS(=O)(=O)Cc1ccc(Nc2nccc(-c3c(-c4cccc(NC(=O)C5CCCCC5)c4)nn4ncccc34)n2)cc1` [GSK350559], the “%Inh” value in the assay on PAK3 is listed as 0%; in the assay on PAK4 it was 13%; in the assay on PAK6, 19%; in the assay with PAK7, 2%; in the assay on PCTK1, 20%; in the assay on PCTK2, 0%. Besides, the “%Inh” value came to 12% in the assay on PCTK3, 53% in the assay with PDGFRA, 93.9% in the assay on PDGFRB and 1% with PDPK1.
Turning to `O=C1NC(=O)C(c2ccc(Cl)cc2)=C1Nc1ccc(O)cc1` [SB-340867], the “%Inh” value with PAK3 is given as 0%; in the assay on PAK4 it was 0%; with PAK6, 0%; with PAK7, 0%; in the assay on PCTK1, 0%; in the assay on PCTK2, 4%. Moreover, the “%Inh” value in the assay on PCTK3 is recorded as 0%; in the assay on PDGFRA, 0%; in the assay with PDGFRB, 0%; in the assay on PDPK1 it was 17%.
Take `Cn1cnc2c(N)ncnc21` [SKF-97623]: the “%Inh” value with PAK3, in the assay on PAK4, in the assay with PAK6, with PAK7, with PCTK1 and in the assay with PCTK2 was 0% throughout. Further, the “%Inh” value came out at 0% in the assay with PCTK3, 100% with PDGFRA, 0% in the assay with PDGFRB and 0% with PDPK1.
Regarding `Nc1cccc(-c2ccc3c(N)n[nH]c3c2)n1` [GSK2192730], the “%Inh” value in the assay with PAK3 was found to be 0%; with PAK4 it was 0%; in the assay with PAK6, 8%; in the assay with PAK7, 7%; in the assay with PCTK1, 4%; in the assay with PCTK2 it was 20%. The “%Inh” value with PCTK3 was 3%; with PDGFRA, 2%; in the assay on PDGFRB it was 18%; in the assay with PDPK1, 0%.
Turning to `Fc1ccc(-c2nc[nH]c2-c2ccncc2)cc1` [SB-217360], the “%Inh” value with PAK3 worked out at 0%; with PAK4, 13%; in the assay on PAK6 it was 2%; in the assay on PAK7, 0%; with PCTK1, 0%; in the assay on PCTK2, 0%. Moreover, the “%Inh” value with PCTK3, with PDGFRA, in the assay on PDGFRB and in the assay on PDPK1 was 0% throughout.
For the compound `COc1cccc(C2=C(Nc3cc(Cl)c(O)c(Cl)c3)C(=O)NC2=O)c1` [SB-390767], the “%Inh” value is given as 100% in the assay with PAK3; 0% with PAK4; 0% with PAK6; 0% in the assay with PAK7; 2% in the assay with PCTK1; 0% with PCTK2. The “%Inh” value with PCTK3, with PDGFRA, in the assay with PDGFRB and with PDPK1 was 0% throughout.
Consider `COc1ccc(Nc2nccc(NCCNC(=O)Nc3cc(C)ccc3C)n2)cc1` [GSK1379899], for which the “%Inh” value with PAK3 is recorded as 22%; in the assay on PAK4, 0%; in the assay on PAK6, 0%; in the assay with PAK7, 0%; in the assay on PCTK1, 2%; in the assay with PCTK2 it was 0%. For the same compound, the “%Inh” value with PCTK3 is 2%; in the assay with PDGFRA it was 0%; in the assay with PDGFRB, 5%; in the assay with PDPK1 it was 0%.
In the case of `CN1c2ccc(-c3ccc(C(N)=O)cc3)cc2-c2[nH]ncc2S1(=O)=O`, the “%Inh” value in the assay with PAK3 amounted to 0%; in the assay with PAK4, 5%; in the assay with PAK6 it was 0%; in the assay on PAK7, 0%; with PCTK1, 0%; in the assay with PCTK2, 0%. Moreover, the “%Inh” value was 0% with PCTK3, 0% with PDGFRA, 0% in the assay with PDGFRB and 21% with PDPK1.
Regarding `Cc1ccc(NC(=O)Nc2ccccc2)cc1-c1ccc(C(=O)Nc2ccncc2)cc1` [GSK1398471], the “%Inh” value in the assay on PAK3 is given as 11%; with PAK4, 0%; in the assay with PAK6, 0%; in the assay on PAK7, 1%; with PCTK1, 4%; with PCTK2 it was 0%. In addition, the “%Inh” value with PCTK3 is given as 21%; with PDGFRA, 49%; in the assay with PDGFRB, 100%; with PDPK1 it was 26%.
With `COc1ccc(Nc2nccc(N3CCC(NC(=O)C(C)c4ccc(Cl)cc4)CC3)n2)cc1` (centres unmarked) [GSK1379812], the “%Inh” value in the assay on PAK3 was determined as 47%; in the assay on PAK4, 2%; in the assay on PAK6 it was 0%; in the assay with PAK7, 22%; with PCTK1, 100%; with PCTK2 it was 0%. Moreover, the “%Inh” value in the assay on PCTK3 was 15%; in the assay with PDGFRA, 0%; in the assay with PDGFRB, 27%; in the assay with PDPK1 it was 7%.
Regarding `Nc1ncnc2occ(-c3ccc4c(c3)CCN4C(=O)Cc3cc(F)ccc3F)c12` [GSK2645446], the “%Inh” value is 0% in the assay on PAK3; 0% in the assay on PAK4; 0% in the assay with PAK6; 12% in the assay on PAK7; 2% with PCTK1; 0% with PCTK2. The “%Inh” value with PCTK3 stood at 2%; in the assay with PDGFRA, 0%; in the assay with PDGFRB, 50%; in the assay on PDPK1, 0%.
`COc1nccc(-c2c(-c3ccc(F)cc3)ncn2CCCN2CCOCC2)n1` [SB-282852]: the “%Inh” value in the assay with PAK3 is 0%; in the assay on PAK4, 0%; with PAK6, 9%; with PAK7, 7%; with PCTK1 it was 6%; in the assay on PCTK2, 0%. Moreover, the “%Inh” value in the assay on PCTK3 was 0%; in the assay with PDGFRA it was 17%; in the assay with PDGFRB it was 0%; with PDPK1, 0%.
Turning to `COc1cc2ncnc(Nc3cccc(Br)c3)c2cc1OC.Cl` [GI230329], the “%Inh” value in the assay with PAK3 came to 0%; with PAK4, 0%; in the assay with PAK6 it was 0%; in the assay with PAK7, 12%; in the assay on PCTK1 it was 0%; in the assay on PCTK2, 0%. For the same compound, the “%Inh” value is reported as 2% in the assay on PCTK3, 0% in the assay with PDGFRA, 16% in the assay on PDGFRB and 11% with PDPK1.
With `CS(=O)(=O)CCNCc1nc(-c2ccc3ncnc(Nc4ccc5c(cnn5Cc5ccccc5)c4)c3c2)cs1.Cl.Cl` [GW569716], the “%Inh” value in the assay with PAK3 is reported as 22%; in the assay with PAK4, 0%; with PAK6, 0%; in the assay with PAK7, 0%; in the assay with PCTK1, 0%; in the assay on PCTK2, 0%. Also, the “%Inh” value in the assay with PCTK3 came to 16%; with PDGFRA, 0%; in the assay on PDGFRB it was 10%; in the assay with PDPK1 it was 0%.
As to `Cc1ccc(NC(=O)Nc2ccccc2F)cc1-c1ccc(C(=O)Nc2ccncc2)cc1` [GSK1398477], the “%Inh” value with PAK3 turned out to be 27%; in the assay with PAK4, 0%; with PAK6 it was 5%; with PAK7 it was 11%; with PCTK1, 4%; in the assay on PCTK2, 12%. The “%Inh” value worked out at 46% in the assay with PCTK3, 50% in the assay on PDGFRA, 100% in the assay with PDGFRB and 19% in the assay with PDPK1.
For `CC(=O)c1c(C)c2cnc(Nc3ccc(N4CCNCC4)cn3)nc2n(C2CCCC2)c1=O`, the “%Inh” value with PAK3 was 6%; in the assay on PAK4, 0%; in the assay on PAK6, 0%; with PAK7 it was 0%; in the assay with PCTK1 it was 0%; in the assay with PCTK2 it was 10%. The “%Inh” value in the assay on PCTK3 came out at 8%; in the assay with PDGFRA, 0%; with PDGFRB, 0%; with PDPK1, 0%.
Regarding `Cc1ccccc1-c1cc(-c2c[nH]nc2-c2ccccn2)ccn1` [GW680061], the “%Inh” value in the assay with PAK3 is on record as 0%; with PAK4, 0%; in the assay with PAK6, 0%; with PAK7 it was 0%; in the assay on PCTK1, 2%; with PCTK2 it was 7%. In addition, the “%Inh” value with PCTK3 came out at 20%; in the assay on PDGFRA, 0%; in the assay with PDGFRB, 41%; in the assay with PDPK1 it was 0%.
